Experimental findings from article PMC7862700, “An all-to-all approach to the identification of sequence-specific readers for epigenetic DNA modifications on cytosine” are described below.

Common to all, as to experiment: DAPPL (digital affinity profiling via proximity ligation, sequencing); 10 mM Tris-HCl pH 7.5, 50 mM NaCl, 1 mM DTT, 4% glycerol, room temperature, 30 min; GST-TFs on glutathione beads, 16-mer random dsDNA library, 0.1% formaldehyde crosslink after washing; high values mean tight binding
Conditions in all cases: protein: recombinant; tags: N-terminal GST; dsDNA, one strand shown

Assay [1] deals with T1, FLI1 (Homo sapiens, UniProt Q01543 1-452).
T1 sequence: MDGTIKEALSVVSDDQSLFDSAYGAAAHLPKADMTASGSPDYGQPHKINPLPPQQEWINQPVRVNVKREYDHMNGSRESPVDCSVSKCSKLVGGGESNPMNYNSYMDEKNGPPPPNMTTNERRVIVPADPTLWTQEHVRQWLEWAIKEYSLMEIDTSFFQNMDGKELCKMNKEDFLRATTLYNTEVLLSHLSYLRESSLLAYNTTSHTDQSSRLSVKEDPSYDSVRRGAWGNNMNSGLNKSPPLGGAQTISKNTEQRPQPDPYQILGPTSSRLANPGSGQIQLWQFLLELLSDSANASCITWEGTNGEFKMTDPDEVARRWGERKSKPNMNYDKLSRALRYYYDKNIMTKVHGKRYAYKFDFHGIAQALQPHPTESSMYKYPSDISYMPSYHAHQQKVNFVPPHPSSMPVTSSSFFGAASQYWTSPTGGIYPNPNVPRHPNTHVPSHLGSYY
An outline of the steps: (§1)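 Each value of binding signal is a hexamer's read frequency for a factor divided by the same hexamer's frequency in the tag-only sample. Barcoded, bead-captured GST fusions of human transcription factors made in yeast were pooled with that sample and incubated with 200 nmole of a random double-stranded 16-mer DNA library in Tris/NaCl/DTT/glycerol buffer at room temperature for 30 min. Washing, 0.1% formaldehyde crosslinking, proximity ligation, PCR and Illumina NextSeq500 sequencing followed.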

Assay [2] has as its target T2, ELK1 (Homo sapiens, UniProt P19419 1-428).
T2 sequence: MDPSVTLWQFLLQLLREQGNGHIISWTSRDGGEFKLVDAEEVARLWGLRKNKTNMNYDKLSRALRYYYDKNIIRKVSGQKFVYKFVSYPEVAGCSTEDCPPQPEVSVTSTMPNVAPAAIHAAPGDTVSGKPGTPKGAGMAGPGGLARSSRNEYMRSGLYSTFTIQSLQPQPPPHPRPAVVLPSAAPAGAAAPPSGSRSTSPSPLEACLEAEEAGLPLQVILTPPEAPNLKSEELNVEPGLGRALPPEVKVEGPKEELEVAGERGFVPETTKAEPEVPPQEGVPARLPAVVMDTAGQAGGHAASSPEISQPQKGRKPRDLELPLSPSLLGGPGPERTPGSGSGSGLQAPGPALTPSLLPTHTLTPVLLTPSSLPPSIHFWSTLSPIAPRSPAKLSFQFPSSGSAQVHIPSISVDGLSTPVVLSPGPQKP
An outline of the steps:
as §1

Assay [3] has as its target T3, GABPA (Homo sapiens, UniProt Q06546 1-454).
T3 sequence: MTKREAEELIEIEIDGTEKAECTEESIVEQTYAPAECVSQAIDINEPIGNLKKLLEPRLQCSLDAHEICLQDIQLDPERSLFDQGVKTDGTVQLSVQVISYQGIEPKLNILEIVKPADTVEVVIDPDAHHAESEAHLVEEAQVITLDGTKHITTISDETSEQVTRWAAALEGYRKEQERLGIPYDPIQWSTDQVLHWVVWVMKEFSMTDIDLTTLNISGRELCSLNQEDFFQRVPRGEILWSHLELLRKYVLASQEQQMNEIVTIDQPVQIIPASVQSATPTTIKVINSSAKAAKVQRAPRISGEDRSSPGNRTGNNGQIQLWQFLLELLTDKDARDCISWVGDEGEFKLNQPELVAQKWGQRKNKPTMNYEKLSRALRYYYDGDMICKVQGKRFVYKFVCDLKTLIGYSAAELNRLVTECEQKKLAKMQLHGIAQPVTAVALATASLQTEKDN
The method, boiled down:
as §1

Assay [4] concerns the target T4, ERG (Homo sapiens, UniProt P11308 1-479).
T4 sequence: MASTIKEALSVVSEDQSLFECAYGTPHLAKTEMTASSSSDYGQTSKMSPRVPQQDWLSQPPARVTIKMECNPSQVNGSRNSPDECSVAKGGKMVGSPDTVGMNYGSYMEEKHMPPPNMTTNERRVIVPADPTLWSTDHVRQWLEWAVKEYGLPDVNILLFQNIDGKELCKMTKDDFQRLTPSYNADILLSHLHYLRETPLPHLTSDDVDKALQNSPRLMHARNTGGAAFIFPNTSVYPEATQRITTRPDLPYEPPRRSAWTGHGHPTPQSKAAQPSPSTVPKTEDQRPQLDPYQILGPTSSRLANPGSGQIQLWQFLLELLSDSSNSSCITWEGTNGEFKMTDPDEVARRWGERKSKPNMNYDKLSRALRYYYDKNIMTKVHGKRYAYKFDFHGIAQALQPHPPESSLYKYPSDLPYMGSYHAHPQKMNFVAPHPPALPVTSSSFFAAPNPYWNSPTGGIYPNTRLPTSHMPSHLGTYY
The method, boiled down: as §1

In assay [5] the target is ELF1 (Homo sapiens, UniProt P32519 1-619). An outline of the steps:
as §1

Assay [6] deals with T5, EHF (Homo sapiens, UniProt Q9NZC4 1-300).
T5 sequence: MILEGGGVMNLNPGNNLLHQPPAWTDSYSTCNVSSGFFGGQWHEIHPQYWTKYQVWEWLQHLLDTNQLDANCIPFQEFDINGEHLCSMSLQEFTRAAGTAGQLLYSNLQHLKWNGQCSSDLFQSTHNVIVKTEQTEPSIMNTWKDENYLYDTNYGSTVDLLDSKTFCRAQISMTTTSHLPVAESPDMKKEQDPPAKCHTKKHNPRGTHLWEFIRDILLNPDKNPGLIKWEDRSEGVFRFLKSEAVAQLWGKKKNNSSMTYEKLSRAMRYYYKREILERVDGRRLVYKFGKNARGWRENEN
The method, boiled down:
as §1

For assay [7], the target named is SPI1 (Homo sapiens, UniProt P17947 1-270). The method, boiled down: as §1
The target of assay [8] is SPIB (Homo sapiens, UniProt Q01892 1-262). An outline of the steps: as §1
SPIB, sequence (Q01892 whole entry): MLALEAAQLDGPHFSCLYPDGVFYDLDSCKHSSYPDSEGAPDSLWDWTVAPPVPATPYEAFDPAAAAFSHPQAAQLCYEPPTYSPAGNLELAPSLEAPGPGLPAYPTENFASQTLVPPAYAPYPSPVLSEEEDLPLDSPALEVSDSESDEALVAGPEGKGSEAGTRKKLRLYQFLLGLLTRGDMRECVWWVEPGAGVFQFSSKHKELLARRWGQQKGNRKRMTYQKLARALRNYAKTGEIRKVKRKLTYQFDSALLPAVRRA
In assay [9] the target is T6, ELK3 (Homo sapiens, UniProt P41970 1-407).
T6 sequence: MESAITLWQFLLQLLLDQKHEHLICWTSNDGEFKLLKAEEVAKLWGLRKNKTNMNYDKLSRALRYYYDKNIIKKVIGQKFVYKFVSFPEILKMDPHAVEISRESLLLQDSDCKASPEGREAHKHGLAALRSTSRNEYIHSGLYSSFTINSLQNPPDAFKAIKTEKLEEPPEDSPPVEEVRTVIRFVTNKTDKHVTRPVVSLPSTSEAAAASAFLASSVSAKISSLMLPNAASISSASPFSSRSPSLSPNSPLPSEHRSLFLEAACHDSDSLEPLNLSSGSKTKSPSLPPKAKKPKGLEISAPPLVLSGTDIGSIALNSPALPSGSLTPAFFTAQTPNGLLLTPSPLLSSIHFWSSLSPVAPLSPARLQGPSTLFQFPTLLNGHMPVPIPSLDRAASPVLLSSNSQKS
The method, boiled down:
as §1

In assay [10] the target is T7, FEV (Homo sapiens, UniProt Q99581 1-238).
T7 sequence: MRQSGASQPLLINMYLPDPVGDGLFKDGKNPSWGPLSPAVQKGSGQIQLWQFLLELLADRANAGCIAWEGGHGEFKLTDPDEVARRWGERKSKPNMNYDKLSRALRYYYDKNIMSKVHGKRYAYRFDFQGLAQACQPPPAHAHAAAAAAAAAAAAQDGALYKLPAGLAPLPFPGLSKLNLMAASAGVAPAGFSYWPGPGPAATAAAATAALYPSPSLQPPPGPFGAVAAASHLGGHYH
The method, boiled down:
as §1

The target of assay [11] is ETV5 (Homo sapiens, UniProt P41161 1-510). The method, boiled down:
as §1

Assay [12] has as its target T8, SPIC (Homo sapiens, UniProt Q8N5J4 1-248).
T8 sequence: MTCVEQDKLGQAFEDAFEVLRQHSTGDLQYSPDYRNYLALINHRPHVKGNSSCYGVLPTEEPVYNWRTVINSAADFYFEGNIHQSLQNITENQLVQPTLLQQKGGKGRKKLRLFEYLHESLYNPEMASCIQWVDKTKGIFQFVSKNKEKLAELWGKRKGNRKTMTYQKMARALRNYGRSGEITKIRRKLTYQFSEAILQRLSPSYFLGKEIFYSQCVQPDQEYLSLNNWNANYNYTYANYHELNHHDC
An outline of the steps: as §1

For assay [13], the target named is ELF4 (Homo sapiens, UniProt Q99607 1-663). An outline of the steps: as §1
ELF4, sequence (Q99607 whole entry): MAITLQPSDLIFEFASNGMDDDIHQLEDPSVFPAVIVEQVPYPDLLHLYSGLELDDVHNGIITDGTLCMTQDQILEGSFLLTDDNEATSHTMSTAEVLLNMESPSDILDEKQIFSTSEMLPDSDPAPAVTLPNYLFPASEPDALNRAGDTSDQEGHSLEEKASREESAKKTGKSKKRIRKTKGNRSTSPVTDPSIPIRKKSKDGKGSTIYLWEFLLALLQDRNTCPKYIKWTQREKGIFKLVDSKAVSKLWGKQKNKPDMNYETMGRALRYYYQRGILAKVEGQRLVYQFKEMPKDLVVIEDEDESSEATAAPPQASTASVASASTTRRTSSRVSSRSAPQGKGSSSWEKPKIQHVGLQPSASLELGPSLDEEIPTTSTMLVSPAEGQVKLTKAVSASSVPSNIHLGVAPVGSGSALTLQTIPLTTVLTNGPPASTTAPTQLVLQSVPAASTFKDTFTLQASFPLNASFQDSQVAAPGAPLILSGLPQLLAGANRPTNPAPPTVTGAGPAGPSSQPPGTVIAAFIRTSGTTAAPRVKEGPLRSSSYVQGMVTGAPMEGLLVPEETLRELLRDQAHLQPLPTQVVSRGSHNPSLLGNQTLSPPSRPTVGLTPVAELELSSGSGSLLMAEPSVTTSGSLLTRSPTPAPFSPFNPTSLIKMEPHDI
The target of assay [14] is T9, ELK4 (Homo sapiens, UniProt P28324-2 1-405).
T9 sequence: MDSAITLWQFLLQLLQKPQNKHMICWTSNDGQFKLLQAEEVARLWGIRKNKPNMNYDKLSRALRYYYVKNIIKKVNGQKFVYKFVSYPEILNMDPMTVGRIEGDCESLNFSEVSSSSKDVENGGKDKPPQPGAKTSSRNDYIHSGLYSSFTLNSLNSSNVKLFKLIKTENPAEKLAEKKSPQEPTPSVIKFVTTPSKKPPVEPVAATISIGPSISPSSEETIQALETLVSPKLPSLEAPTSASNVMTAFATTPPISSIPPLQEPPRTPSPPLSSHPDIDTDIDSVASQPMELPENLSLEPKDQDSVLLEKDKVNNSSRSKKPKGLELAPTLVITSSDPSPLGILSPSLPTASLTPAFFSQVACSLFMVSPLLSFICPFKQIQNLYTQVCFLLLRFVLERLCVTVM
The method, boiled down: as §1

Assay [15] deals with T10, ETV2 (Homo sapiens, UniProt O00321 1-342).
T10 sequence: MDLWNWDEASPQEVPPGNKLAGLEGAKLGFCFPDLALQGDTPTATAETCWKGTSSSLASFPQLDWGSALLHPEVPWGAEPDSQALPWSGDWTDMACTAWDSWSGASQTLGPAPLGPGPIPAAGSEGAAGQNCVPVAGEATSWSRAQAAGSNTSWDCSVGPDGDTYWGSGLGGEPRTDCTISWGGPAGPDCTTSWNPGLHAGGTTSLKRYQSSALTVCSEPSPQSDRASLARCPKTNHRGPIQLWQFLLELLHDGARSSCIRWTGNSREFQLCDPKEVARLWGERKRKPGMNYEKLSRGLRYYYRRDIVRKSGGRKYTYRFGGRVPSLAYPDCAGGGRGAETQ
The method, boiled down:
as §1

The target in assay [16] is T11, ELF3 (Homo sapiens, UniProt P78545 1-371).
T11 sequence: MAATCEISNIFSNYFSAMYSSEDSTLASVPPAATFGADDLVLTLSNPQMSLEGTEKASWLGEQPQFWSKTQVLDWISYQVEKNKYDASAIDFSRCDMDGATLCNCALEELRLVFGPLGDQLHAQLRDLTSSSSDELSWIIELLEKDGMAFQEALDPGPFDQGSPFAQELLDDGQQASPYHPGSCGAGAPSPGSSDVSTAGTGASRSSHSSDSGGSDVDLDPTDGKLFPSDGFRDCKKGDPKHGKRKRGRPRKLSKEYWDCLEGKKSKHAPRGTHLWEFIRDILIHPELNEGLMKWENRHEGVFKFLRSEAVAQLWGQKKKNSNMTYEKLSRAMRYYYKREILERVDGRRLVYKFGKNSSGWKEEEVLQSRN
An outline of the steps:
as §1

In assay [17] the target is ETV1 (Homo sapiens, UniProt P50549 1-477). The method, boiled down: as §1
ETV1, sequence (P50549 whole entry): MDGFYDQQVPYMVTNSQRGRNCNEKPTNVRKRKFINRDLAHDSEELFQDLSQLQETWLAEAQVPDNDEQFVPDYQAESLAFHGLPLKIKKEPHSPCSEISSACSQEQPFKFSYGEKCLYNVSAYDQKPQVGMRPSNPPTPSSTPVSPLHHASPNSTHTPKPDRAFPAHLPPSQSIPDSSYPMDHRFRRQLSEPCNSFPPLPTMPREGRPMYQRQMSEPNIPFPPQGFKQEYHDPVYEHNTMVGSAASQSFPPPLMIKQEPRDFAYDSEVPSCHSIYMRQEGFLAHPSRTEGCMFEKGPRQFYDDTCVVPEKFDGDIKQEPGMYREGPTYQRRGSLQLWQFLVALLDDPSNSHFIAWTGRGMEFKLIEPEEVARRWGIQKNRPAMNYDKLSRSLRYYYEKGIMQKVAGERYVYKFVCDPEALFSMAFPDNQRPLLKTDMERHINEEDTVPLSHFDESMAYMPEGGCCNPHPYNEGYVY
For assay [18], the target named is CRX (Homo sapiens, UniProt O43186 1-299). The method, boiled down: as §1
CRX, sequence (O43186 whole entry): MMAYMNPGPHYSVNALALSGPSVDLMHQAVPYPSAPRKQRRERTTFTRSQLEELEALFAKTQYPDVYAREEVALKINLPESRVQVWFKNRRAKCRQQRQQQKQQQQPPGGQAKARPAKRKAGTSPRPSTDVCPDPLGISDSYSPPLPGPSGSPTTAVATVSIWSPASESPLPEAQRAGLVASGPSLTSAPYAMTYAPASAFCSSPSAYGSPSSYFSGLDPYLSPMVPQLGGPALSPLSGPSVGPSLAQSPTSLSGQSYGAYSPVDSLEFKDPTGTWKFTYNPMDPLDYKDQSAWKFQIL

ETV5, sequence (P41161 whole entry): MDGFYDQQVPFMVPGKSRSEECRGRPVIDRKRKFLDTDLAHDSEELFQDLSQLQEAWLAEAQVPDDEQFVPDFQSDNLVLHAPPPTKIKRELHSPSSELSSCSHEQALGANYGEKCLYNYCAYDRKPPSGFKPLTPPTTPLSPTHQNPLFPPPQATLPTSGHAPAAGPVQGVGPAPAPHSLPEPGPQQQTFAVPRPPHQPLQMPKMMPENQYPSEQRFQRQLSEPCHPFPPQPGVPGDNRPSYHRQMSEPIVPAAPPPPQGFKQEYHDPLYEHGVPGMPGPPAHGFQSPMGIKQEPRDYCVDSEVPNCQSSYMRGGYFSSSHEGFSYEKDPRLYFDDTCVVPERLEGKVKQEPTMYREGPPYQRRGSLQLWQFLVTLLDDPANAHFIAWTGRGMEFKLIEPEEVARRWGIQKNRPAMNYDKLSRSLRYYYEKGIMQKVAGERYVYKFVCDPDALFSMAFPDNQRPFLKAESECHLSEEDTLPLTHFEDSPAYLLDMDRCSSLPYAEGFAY
ELF1, sequence (P32519 whole entry): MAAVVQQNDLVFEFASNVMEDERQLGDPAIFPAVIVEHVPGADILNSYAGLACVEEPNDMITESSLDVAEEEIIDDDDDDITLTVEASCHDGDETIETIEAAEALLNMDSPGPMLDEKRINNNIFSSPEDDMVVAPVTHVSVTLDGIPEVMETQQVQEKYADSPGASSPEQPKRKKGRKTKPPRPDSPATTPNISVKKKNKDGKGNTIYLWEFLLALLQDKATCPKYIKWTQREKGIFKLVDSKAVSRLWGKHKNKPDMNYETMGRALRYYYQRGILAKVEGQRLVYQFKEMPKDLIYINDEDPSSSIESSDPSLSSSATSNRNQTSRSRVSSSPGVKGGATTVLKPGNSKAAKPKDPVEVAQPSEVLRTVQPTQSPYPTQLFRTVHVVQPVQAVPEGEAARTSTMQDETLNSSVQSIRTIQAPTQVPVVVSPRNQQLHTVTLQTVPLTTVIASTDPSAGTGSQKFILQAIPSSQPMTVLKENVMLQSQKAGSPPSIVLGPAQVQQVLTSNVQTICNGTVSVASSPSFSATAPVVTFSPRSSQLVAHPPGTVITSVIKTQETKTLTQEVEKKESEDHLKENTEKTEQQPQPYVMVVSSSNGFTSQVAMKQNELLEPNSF

Take AGCAGC: the binding signal in [1] was 1.08 fold enrichment (6-mer frequency, TF over GST control); in [2], 1.06 fold enrichment (6-mer frequency, TF over GST control); in assay [3], 1.11 fold enrichment (6-mer frequency, TF over GST control); in assay [4], 1.11 fold enrichment (6-mer frequency, TF over GST control); in assay [5] it was 1.19 fold enrichment (6-mer frequency, TF over GST control); in [6] it was 1.1 fold enrichment (6-mer frequency, TF over GST control). Also, the binding signal was 1.05 fold enrichment (6-mer frequency, TF over GST control) in assay [7]; 1.11 fold enrichment (6-mer frequency, TF over GST control) in [8]; 1.16 fold enrichment (6-mer frequency, TF over GST control) in assay [9]; 1.12 fold enrichment (6-mer frequency, TF over GST control) in assay [10]; 1.18 fold enrichment (6-mer frequency, TF over GST control) in assay [11]; 1.11 fold enrichment (6-mer frequency, TF over GST control) in assay [12]. Further, the binding signal was 1.14 fold enrichment (6-mer frequency, TF over GST control) in assay [13]; 1.05 fold enrichment (6-mer frequency, TF over GST control) in assay [14]; 1.07 fold enrichment (6-mer frequency, TF over GST control) in [15]; 1.08 fold enrichment (6-mer frequency, TF over GST control) in [16]; 1.17 fold enrichment (6-mer frequency, TF over GST control) in assay [17].
With TGTTGA, the binding signal in assay [1] was 1.15 fold enrichment (6-mer frequency, TF over GST control); in assay [2], 1.08 fold enrichment (6-mer frequency, TF over GST control); in assay [3] it was 1.16 fold enrichment (6-mer frequency, TF over GST control); in assay [4] it was 1.08 fold enrichment (6-mer frequency, TF over GST control); in assay [5], 1.16 fold enrichment (6-mer frequency, TF over GST control); in assay [6], 1.07 fold enrichment (6-mer frequency, TF over GST control). Besides, the binding signal was 1.11 fold enrichment (6-mer frequency, TF over GST control) in assay [7]; 1.09 fold enrichment (6-mer frequency, TF over GST control) in [8]; 1.07 fold enrichment (6-mer frequency, TF over GST control) in assay [10]; 1.07 fold enrichment (6-mer frequency, TF over GST control) in assay [11]; 1.15 fold enrichment (6-mer frequency, TF over GST control) in assay [12]; 1.1 fold enrichment (6-mer frequency, TF over GST control) in [13]. Moreover, the binding signal in [14] is 1.16 fold enrichment (6-mer frequency, TF over GST control); in assay [15], 1.12 fold enrichment (6-mer frequency, TF over GST control); in [16], 1.09 fold enrichment (6-mer frequency, TF over GST control); in assay [18], 1.02 fold enrichment (6-mer frequency, TF over GST control); in assay [17], 1.07 fold enrichment (6-mer frequency, TF over GST control).
